Shown are actives, neighbours in structure and some others; about 2.3% of the full set was active somewhere.
M1 PAM parental: counter-screen for M1 PAMs: effect in parental CHO-K1 cells; ATP EC20, Fluo-8 calcium fluorescence; 0% at ATP EC20, 100% at ATP max; activation, % at 3 µM; actives 0.02% (n = 360,000);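 active = activation above the run cutoff, the mean activation of all test compounds plus 3 SD, cut at about 40% in these data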;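 note: peak over basal fluorescence ratio in a 140 s read after ATP addition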
CHRM1 antagonist: antagonists of human M1 muscarinic receptor | actives 1.3% (n = 360,000) | CHO-K1 hM1, Fluo-8 calcium fluorescence, ACh EC80 antagonist | inhibition, % at 3 µM | AID 588852 | P11229;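 active = percent inhibition above its own plate's cutoff, namely the mean of that plate's compound wells plus 3 SD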;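 note: peak over basal fluorescence ratio during 140 s after agonist addition; 0% = ACh EC80 plus DMSO and 100% = DMSO alone without agonist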
Target sequence (P11229 whole entry, looked up): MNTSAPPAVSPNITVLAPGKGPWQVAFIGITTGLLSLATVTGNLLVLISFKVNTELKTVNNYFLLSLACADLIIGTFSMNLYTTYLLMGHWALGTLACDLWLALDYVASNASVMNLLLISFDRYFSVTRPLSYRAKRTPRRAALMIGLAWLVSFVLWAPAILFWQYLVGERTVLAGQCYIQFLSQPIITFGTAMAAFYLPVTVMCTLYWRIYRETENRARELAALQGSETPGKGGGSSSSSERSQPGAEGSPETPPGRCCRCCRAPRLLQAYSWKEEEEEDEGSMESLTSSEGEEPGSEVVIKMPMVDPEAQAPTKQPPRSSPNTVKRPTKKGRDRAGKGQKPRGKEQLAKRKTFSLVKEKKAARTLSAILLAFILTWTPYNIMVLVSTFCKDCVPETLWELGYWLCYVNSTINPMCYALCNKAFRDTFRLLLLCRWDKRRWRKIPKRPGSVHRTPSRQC
CHRM1 PAM: positive allosteric modulators of human M1 muscarinic receptor; CHO-K1 hM1, Fluo-8 calcium fluorescence, ACh EC20; 0% = ACh EC20, 100% = maximal ACh; activation, % at 3 µM; actives 0.088% (n = 360,000); AID 588819; in the data active = activation above about 19%, passing the limit was not always enough
CHRM1 agonist: human M1 muscarinic receptor agonism; P11229; CHO-K1 hM1, Fluo-8 calcium fluorescence, agonist mode; 0% DMSO, 100% acetylcholine EC100; AID 588814; actives 0.33% (n = 360,000); activation, % at 3 µM;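 active = activation above the run's mean compound activation plus 3 SD, cut at about 16% in these data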;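 note: peak over basal fluorescence ratio within a 140 s kinetic read after compound addition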
CHO-K1 Ca ag: counter-screen for M1 agonists: effect in parental CHO-K1 cells; activation, % at 3 µM; actives 0.48% (n = 360,000); Fluo-8 calcium fluorescence; scaled to maximal ATP response, vehicle zero; in the data active = activation above about 15%;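 note: untransfected CHO-K1 host cells lacking M1 receptor as counterscreen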
CHO-K1 Ca antag: M1 antagonist counterscreen hit in parental CHO-K1 cells; ATP-induced calcium, Fluo-8 fluorescence; inhibition, % at 3 µM; actives 0.6% (n = 360,000);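 active = inhibition above a per-plate cutoff, the plate's mean sample inhibition plus 3 SD, cut at about 24% in these data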;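 note: 0% = DMSO plus EC80 ATP and 100% = DMSO alone without ATP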
* marks the source's active call; other numbers are inactive results; . = no result given; ! = a repeat was not active.

SMILES | M1 PAM parental | CHRM1 antagonist | CHRM1 PAM | CHRM1 agonist | CHO-K1 Ca ag | CHO-K1 Ca antag
CN1CCN(c2ccc(CNC(=O)C3(C)Cc4c(-c5ccccc5)ccnc4O3)cc2)CC1 (centres undefined) | 8 | 12 | -10 | -9 | 6 | 8
O=C(NCc1ccncc1)[C@@H]1CCCN1C(=O)[C@@H]1CCCN1C(=O)c1ccccc1Cl | 5 | . | . | . | 0 | -16
Cc1cc(C(=O)OCC(=O)Nc2c(Cl)cccc2Cl)c(C)o1 | -1 | -5 | 7 | -7 | -1 | 5
C[C@H](CO)N1C[C@H](C)[C@@H](CN(C)C(=O)Cc2ccccc2)OCCCC[C@H](C)Oc2ccc(NC(=O)NC3CCCCC3)cc2C1=O | 1 | -11 | 6 | -7 | 1 | -7
CCCCc1ccc(NC(=O)CSc2nc(=O)n(CCN(CC)CC)c3c2CCC3)cc1 | -18 | 36* | -20 | -7 | 0 | -2
Cc1ccccc1CNC(=O)CCNS(=O)(=O)c1ccc(OC(F)(F)F)cc1 | -10 | 3 | -3 | 2 | 1 | 12
CCOC(=O)C1(C)CCCCCN1C(=O)c1ccc(OC)cc1 (centres undefined) | -14 | 10 | -4 | -3 | 0 | 25*
O=[N+]([O-])c1ccc(N2CCN(Cc3ccccc3)CC2)c2c1no[n+]2[O-] | 7 | 35* | -25 | 1 | 19* | 10
Cc1cc(C)c2c(CN3CCCC3)cc(=O)oc2c1 | -8 | -1 | 15 | 0 | -1 | 30*
CCC(C)(C)c1ccc(OCCCC[n+]2cccc(C)c2C)c(C(C)(C)CC)c1 | 11 | 73* | -24 | -8 | 25* | 13
CCCCCC(=O)Nc1ccc(C(=O)CN2C(=O)NC3(CCCCCC3)C2=O)cc1 | -17 | 0 | -1 | -1 | 0 | 13
COc1cccc2cc(C(=O)NCc3ccccc3Br)c(=O)oc12 | 12 | 4 | 4 | -4 | 0 | -1
O=S(=O)(c1ccc(C2CCCCC2)cc1)N1CCCC1 | 27 | 19 | -9 | -4 | 1 | -9
COc1cc(O)c(C(CC(=O)N2CCOCC2)c2ccc3c(c2)OCO3)c(OC)c1 (centres undefined) | -20 | 36* | -20 | -1 | -1 | 2
Cc1ccccc1NC(=O)C1CCCN(c2nnc(N3CCCC3=O)s2)C1 (centres undefined) | -12 | -1 | -1 | -4 | 0 | 26*
O=C1N(Cc2cccc(Cl)c2)C[C@@H]2C[C@@H](c3ccccn3)N3CCC[C@@]123 | 20 | -9 | -4 | -6 | 1 | -12
Cc1nn(C)c(C(=O)N/N=C/c2ccncc2)c1Cl | 8 | -14 | 8 | -3 | 0 | 0
NNC(=O)C(=O)Nc1ccc(Cl)c(Cl)c1 | 4 | -23 | 10 | -2 | 1 | -5
O=C(COc1ccccc1)NCC(=O)N/N=C/c1cc(Br)ccc1OCc1ccccc1 | 24 | -19 | 17 | -3 | 1 | -9
Cc1cc(C)cc(NS(=O)(=O)c2cc(Br)cnc2N)c1 | 28 | -3 | 0 | -3 | 2 | -25
O=C(Nc1ccncc1)c1ccc2c(c1)C(=O)N(C1CCCCC1)C2=O | 12 | 35* | -15 | 6 | 9 | 17
COC(=O)c1cccc(C23CC4(C2)[C@H](CN(C)[C@@H]4c2ccccc2)C3c2ccc(C(F)(F)F)cc2)c1 (some centres undefined) | 8 | 11 | -6 | -10 | 1 | -13
CCOC(=O)C1CCCN(C(=O)CSc2nc(C)cc(C)n2)C1 (centres undefined) | 10 | 8 | -5 | 38* | 0 | -4
Cc1c(NC(=O)c2ccccc2NS(=O)(=O)c2ccc(F)cc2)c(=O)n(-c2ccccc2)n1C | -14 | 0 | 2 | -6 | 0 | 21
CC1=C/C(=N\OS(=O)(=O)c2ccccc2)C(C)=CC1=O | 2 | 32* | -11 | 10 | 12 | 37*
SMILES | M1 PAM parental | CHRM1 antagonist | CHRM1 PAM | CHRM1 agonist | CHO-K1 Ca ag | CHO-K1 Ca antag
COC(/C(=N/O)c1ccc(Cl)cc1)c1ccccc1 (centres undefined) | -17 | 47* | -20 | -6 | 9 | 31*
Cc1ccc(NC(=S)NCCSc2ccc(Cl)cc2)cc1 | -11 | 56* | -26 | -6 | 3 | 9
S=C(Nc1ccc(Oc2ccccc2)cc1)NC1CCCCCC1 | 6 | 29* | -24 | -5 | 6 | 6
Nc1c(C(=O)O)cnc2c(-c3ccc(Cl)cc3)cnn12 | 6 | 5 | 4 | -1 | 0 | -4
COc1ccc(OC)c(CCNC(=O)c2ccc3c(c2)N(Cc2ccccc2)CCS3)c1 | 5 | -11 | 1 | -1 | 0 | -15
CC(OC(=O)c1ccc2ncsc2c1)C(=O)NC1CCCCC1C (centres undefined) | 0 | -3 | 4 | -2 | 0 | -6
N#CC1(CCCN2CCCCC2)c2ccccc2CCc2ccccc21 | 16 | 68* | -25 | -5 | 2 | -14
COC(=O)c1ccc(CO/N=C/c2ccc(OC)cc2OC)cc1 | 0 | -2 | 0 | -6 | 5 | 12
CC(C)CN(CCNC(=O)CN1C(=O)CSc2ccc(S(=O)(=O)N3CCOCC3)cc21)CC(C)C | -3 | 40* | -10 | -6 | -1 | 0
O=C(NCCN1CCCCC1)/C(=C/c1ccco1)NC(=O)c1ccccc1 | 15 | -28 | 31* | -2 | 0 | -18
COC(=O)c1cnc(Nc2nc(C(N)Cc3ccccc3)cs2)nc1C(F)(F)F (centres undefined) | 7 | -12 | 26* | 15 | 1 | 7
Cc1ccccc1OCCCc1c(C)n[nH]c1C | 6 | 0 | -1 | -7 | 5 | 0
CCC1CCCCN1CCCNC(=O)CC1Oc2ccc(C)cc2NC1=O (centres undefined) | -10 | 41* | -26 | -14 | 0 | 21
CC1CCCCC1NC(=O)CSc1ccsc1[N+](=O)[O-] (centres undefined) | 22 | -8 | 10 | -10 | 2 | -5
CC1(c2ccccc2)NC(=O)N(CC(=O)Nc2ccccc2N2CCCC2)C1=O (centres undefined) | -30 | -2 | 8 | 16* | 3 | 13
Cc1cccc([C@@H]2C[C@H]3CN(Cc4cccc(Cl)c4)C(=O)[C@]34CCCN24)n1 | -7 | 23* | -26 | -10 | 0 | -5
NC(=O)c1ccc(C(F)(F)F)n(Cc2c(Cl)cccc2Cl)c1=O | 39 | -10 | 20* | 0 | 7 | -22
CCOC(=O)c1ccc(CNCc2ccc(C)cc2)cc1 | 15 | 66* | -24 | -10 | 1 | -14
Cc1ccc(CN2CCC[C@]3(N[C@H](c4ccccc4)[C@@H]4C(=O)N(Cc5ccccc5)C(=O)[C@@H]43)C2=O)cc1 | -15 | 3 | -3 | -5 | 1 | 29*
CCN(CC)CCOC(=O)C(c1ccccc1)C1CCCCC1 (centres undefined) | -7 | 99* | -27 | -7 | 0 | 4

Bioassay records (PubChem BioAssay)
